# Source: PubChem
# A selection: hits, their analogues and other compounds. The true share with any hit is near 3.3%.
# rCAG binder – binders of r(CAG) RNA repeats, primary screen, biochemical, fluorescence. AID 651821, 2012. inhibition, % at 3 µM. r(CAG) RNA repeat, TO-PRO-1 dye displacement fluorescence. 1.3% of 370,000 active;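 active means inhibition above the plate cutoff, the mean of all test compounds on that plate plus 3 SD, cut at about 35% in these data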;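 further: higher means more dye released from RNA so lower well fluorescence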
# TLR9-MyD88 block – inhibitors of TLR9-MyD88 association in cells, primary screen, cell-based, CHO, BLA complementation, fluorescence; Toll-like receptor 9 (Homo sapiens) + Myeloid differentiation primary response protein …; CCF4 FRET ratio; inhibition, % at 4.98 µM; 0.21% of 340,000 active;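 active means inhibition above the mean over all tested compounds plus 3 SD, cut at about 21% in these data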
# TLR4 MyD88 comp – inhibitors of TLR4-MyD88 association in cells, primary screen, cell-based, HeLa CL3-4, BLA complementation, FRET ratio | Toll-like receptor 4 (Homo sapiens) + Myeloid differentiation primary response protein … | HeLa CL3-4 TLR4/MyD88 BLA complementation | inhibition, % at 8.4 µM | 0.18% of 200,000 active | AID 861, 2007; in the data active means inhibition above about 25%
# Target sequence (O00206 whole entry, looked up): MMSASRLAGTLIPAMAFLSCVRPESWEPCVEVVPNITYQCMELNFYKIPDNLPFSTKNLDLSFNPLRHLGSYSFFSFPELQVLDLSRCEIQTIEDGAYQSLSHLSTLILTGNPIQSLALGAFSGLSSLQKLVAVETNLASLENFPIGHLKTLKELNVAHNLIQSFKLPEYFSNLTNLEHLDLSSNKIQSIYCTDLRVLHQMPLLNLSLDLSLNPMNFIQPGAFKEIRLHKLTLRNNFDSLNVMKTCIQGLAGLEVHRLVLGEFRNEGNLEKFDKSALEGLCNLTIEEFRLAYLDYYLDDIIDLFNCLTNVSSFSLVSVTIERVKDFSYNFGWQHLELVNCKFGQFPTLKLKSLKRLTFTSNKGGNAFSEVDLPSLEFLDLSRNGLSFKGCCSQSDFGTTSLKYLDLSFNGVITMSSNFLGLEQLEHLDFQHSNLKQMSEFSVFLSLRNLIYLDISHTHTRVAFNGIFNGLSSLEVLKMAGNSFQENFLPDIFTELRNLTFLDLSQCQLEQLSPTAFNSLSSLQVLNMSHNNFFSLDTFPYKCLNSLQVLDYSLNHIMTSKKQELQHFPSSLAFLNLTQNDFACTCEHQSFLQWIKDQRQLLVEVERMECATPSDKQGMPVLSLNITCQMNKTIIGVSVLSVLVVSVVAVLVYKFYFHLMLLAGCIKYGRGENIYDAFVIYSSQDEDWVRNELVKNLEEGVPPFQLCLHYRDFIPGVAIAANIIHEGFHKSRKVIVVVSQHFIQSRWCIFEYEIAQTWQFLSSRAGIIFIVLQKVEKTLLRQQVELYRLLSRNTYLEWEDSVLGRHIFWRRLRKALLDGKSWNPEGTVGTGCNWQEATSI
# Target sequence (Q99836 whole entry, looked up): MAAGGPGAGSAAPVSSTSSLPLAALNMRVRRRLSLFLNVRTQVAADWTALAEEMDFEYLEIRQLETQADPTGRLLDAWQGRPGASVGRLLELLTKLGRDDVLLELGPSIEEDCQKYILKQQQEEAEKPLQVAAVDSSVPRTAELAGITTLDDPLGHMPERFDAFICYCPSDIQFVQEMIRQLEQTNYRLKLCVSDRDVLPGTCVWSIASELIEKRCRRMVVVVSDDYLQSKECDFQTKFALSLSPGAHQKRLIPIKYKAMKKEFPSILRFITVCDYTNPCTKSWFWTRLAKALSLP
# PRMT1 FP inh – PRMT1 methyltransferase inhibitors, primary screen, biochemical, fluorescence polarization. recombinant PRMT1, activity-based probe fluorescence polarization. inhibition, % at 2.79 µM. 1.3% of 370,000 active;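 active means inhibition above about 21% made by adding two undisclosed values, limit read from the data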
# ABHD5-PLIN5 inh – ABHD5-PLIN5 interaction inhibitors, primary screen, cell lysate, split luciferase complementation, luminescence; Perilipin-5 (Homo sapiens) + 1-acylglycerol-3-phosphate O-acyltransferase ABHD5 (Homo …; inhibition, % at 4 µM; Split G. princeps luciferase complementation, 4 h; 0.78% of 360,000 active;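 active means inhibition above the mean inhibition across every tested compound plus 3 SD, cut at about 22% in these data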
# NOD2-RIPK2 inh – NOD2-RIPK2 binding disruptors in cells, primary screen, fluorescence, CHO cells, BLA complementation; CCF4 ratio; AID 624267, 2012; 0.38% of 360,000 active; Receptor-interacting serine/threonine-protein kinase 2 (Homo sapiens), O43353; inhibition, % at 4.98 µM; in the data active means inhibition above about 21%
# Numbers stand for hits; n = inactive; x = not tested or not shown; ! = not active in a repeat.
SMILES,rCAG binder,TLR9-MyD88 block,TLR4 MyD88 comp,PRMT1 FP inh,ABHD5-PLIN5 inh,NOD2-RIPK2 inh
O=C(NCC1OCCCN1S(=O)(=O)c1cc(F)ccc1F)C(=O)NC1CCCCC1 (configuration not stated),n,n,n,n,n,n
N#Cc1c(-c2ccccc2)nc(SCC(=O)N2c3ccccc3Sc3ccccc32)[nH]c1=O,89,n,x,n,n,n
O=C(/C=C/c1ccc2c(c1)OCO2)c1ccc(F)cc1,n,n,n,n,22,n
COc1ccc(OC)c(/C=N/NC(=O)CCc2c(C)n[nH]c2C)c1,n,n,x,n,n,n
Cc1ccc(NN2C(=O)C=CC2=O)cc1,n,n,n,n,n,n
N#CCCN(C(=O)CSc1ccc2c(c1)OCCO2)c1ccccc1,n,n,n,21.7,n,n
O=C(O)c1ccccc1C(=O)Nc1ccc(S(=O)(=O)Nc2nccs2)cc1,n,n,x,24,n,n
CC1(C)Cc2c(c(N3CCCC3)[nH]c(=S)c2C#N)CO1,x,x,n,x,x,x
O=C(CSC1=NC2(CCCCC2)N=C1c1ccccc1)Nc1ccc2c(c1)OCCO2,n,n,n,22,n,n
COc1ccc2[nH]c3c(c2c1)CCN1C(=O)C(CC(=O)NCCC2=CCCCC2)C[C@H](C(=O)N2CCOCC2)[C@@]31C (some centres not stated),n,n,x,n,n,n
CCCOC(c1ccccc1)(c1ccc(C(F)(F)F)cc1)C(Oc1nc(C)cc(C)n1)C(=O)O (configuration not stated),n,n,x,n,n,n
Nc1sc2c(c1C(=O)NC1CCS(=O)(=O)C1)CCCC2 (configuration not stated),n,n,n,23,n,n
OCCOCCN1CCN(C2=Nc3ccccc3Sc3ccccc32)CC1,n,n,x,n,23!,n
COc1ccc(S(=O)(=O)Nc2ccc(O)c3ccccc23)cc1,n,n,n,23,n,n
CCCCC[C@H](C)N1C[C@H](COCc2ccccc2)Oc2cc(N3CC[C@@H](N(C)C)C3)ccc2S1(=O)=O,n,x,x,n,n,n
COc1ccc(CCNC(=O)CSC(=O)c2ccccc2)cc1OC,n,n,n,22,n,n
CCc1cnc(Nc2nc(C(N)Cc3ccc(F)cc3)cs2)nc1 (configuration not stated),n,x,x,n,n,n
O=C1NN(c2ccc(Br)cc2)C(=O)/C1=C\c1ccc(O)cc1O,46,n,x,n,n,n
Cc1noc(/C=C/c2ccco2)c1S(=O)(=O)N1CCC(C(=O)N2CCc3ccccc3C2)CC1,x,n,n,x,22,n
O=C(O)CSCC(=O)Nc1ccc(-c2nc3ccccc3s2)cc1,39,x,x,36,n,n
COc1ccc(/C=C(\NC(=O)/C=C/c2ccco2)C(=O)NCCc2nc3ccccc3[nH]2)cc1,n,n,n,n,23,n
C[C@H](CO)N1C[C@H](C)[C@@H](CN(C)S(=O)(=O)c2ccc(-n3cccn3)cc2)OCc2cn(nn2)CCCC1=O,n,n,x,n,n,n
COc1ccc2c(c1)c[n+](C)c1c3cc(OC)c(OC)cc3ccc21,n,x,x,n,22,n
C[C@@H]1CN(C(=O)c2cc(COc3cccc(C(F)(F)F)c3)on2)C[C@H](C)O1,n,n,x,n,n,n
Oc1ccc(/C=N/Nc2ccc(Cl)nn2)c(O)c1O,n,n,x,58,n,n
SMILES,rCAG binder,TLR9-MyD88 block,TLR4 MyD88 comp,PRMT1 FP inh,ABHD5-PLIN5 inh,NOD2-RIPK2 inh
C[C@H]1[C@@H](NCC2CCCCC2)CC[C@@]23CCCN2C(=O)CCC[C@@H]13,x,x,x,n,x,x
Oc1ccc(C[C@H]2CN([C@@H](Cc3ccc(O)cc3)CN3CCC[C@@H]3CN3C(=S)NC[C@@H]3Cc3ccccc3)C(=S)N2CCc2ccccc2)cc1,n,x,x,n,27.1,n
CCOC(=O)N1CCN(C(=O)CSc2nnc(C3COc4ccccc4O3)o2)CC1 (configuration not stated),n,n,n,n,n,n
COc1ccc(C(=O)/C=C(\C)Nc2ccc3c(c2)OCO3)cc1,n,n,n,22,n,n
O=C(O)c1ccccc1NS(=O)(=O)c1ccc2c3c(cccc13)C(=O)N2,n,n,n,n,n,n
COc1ccc(-n2cccc2/C=C2\C(=N)N3N=C(c4ccco4)SC3=NC2=O)cc1,51,n,n,n,n,n
O=C1CCSC2=C1SCc1sccc12,n,x,x,n,22.3,n
C[C@@H]1O[C@@H](O[C@@H]2[C@@H](O)[C@H](OCCc3ccc(O)c(O)c3)O[C@H](CO)[C@H]2OC(=O)/C=C/c2ccc(O)c(O)c2)[C@H](O)[C@H](O)[C@H]1O,n,n,x,25,n,n
CC(=O)c1ccc(NC(=O)CN2C(=O)/C(=C/C(C)=C/c3ccccc3)SC2=S)cc1,n,n,n,n,n,n
CCCCCN(C(=O)CN1CCC(Cc2ccccc2)CC1)c1c(N)n(CCCC)c(=O)[nH]c1=O,n,n,n,n,n,n
NS(=O)(=O)c1ccc(CNS(=O)(=O)c2cccc3nonc23)cc1,n,x,x,n,n,n
Cc1ccc(-c2cc(C(=O)OCC(=O)N(C)c3c(N)n(Cc4ccccc4)c(=O)[nH]c3=O)c3ccccc3n2)o1,n,n,x,24,n,n
Cc1cc(N=Nc2ccccc2)c(NCC(O)C(O)C(O)CO)cc1C (configuration not stated),n,n,n,n,22,n
CN1c2ccccc2C(O)=C(C(=S)Nc2ccccc2)S1(=O)=O,n,n,n,22,n,n
CC(C)c1ccc(NC2CCCN(C(=O)c3n[nH]c4c3CCC4)C2)cc1 (configuration not stated),n,n,x,n,n,n
Cc1cccc(CS(=O)(=O)c2nnc([C@H](Cc3ccccc3)NC(=O)OC(C)(C)C)o2)c1,x,n,n,x,43.4,65.1
Cc1cc(N2CCN(C)CC2)nc2ccc(NC(=S)N3CCC4(CC3)OCCO4)cc12,n,n,n,n,n,n
O=C1/C(=C/c2ccncc2)Cc2ccccc21,n,n,x,n,n,n
CC[n+]1c(C=C2C=C(C)OC(C)=C2)sc2ccccc21,n,n,n,n,n,n
CCn1c(SCC(=O)c2[nH]c(C)c(C(C)=O)c2C)nnc1-c1ccccc1,n,n,n,n,n,n
